Read-out in test [1]: Interleukin 17F (IL17F), IL17F (gene 112744)
The experiment in a line: BSK_BT_xIL17F: BioMAP Diversity Plus: BT Assay for Interleukin 17F (IL17F) Biomarker Activity (AID 2284243). As to conditions: primary human B cells with PBMC. The method, boiled down:
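Human B cells co-cultured with PBMC; secreted IL-17F quantified by LumineX xMAP 24 hours after chemical dosing. Activity fitted in the positive direction against DMSO negative control as baseline.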

Read-out in test [2]: Actin alpha 1 (ACTA1), ACTA1 (gene 58)
In words: BSK_MyoF_ACTA1: BioMAP Diversity Plus: MyoF Assay for Actin alpha 1 (ACTA1) Biomarker Activity (AID 2284244). The following applies: primary human lung fibroblasts. The method, boiled down:
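Human lung fibroblasts (MyoF system) dosed with test chemical for 24 h; α-SMA measured by ELISA. Gain of signal fitted relative to DMSO negative control as baseline.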

Read-out in test [3]: Interleukin 2 (IL2), IL2 (gene 3558)
The experiment in a line: BSK_BT_xIL2: BioMAP Diversity Plus: BT Assay for Interleukin 2 (IL2) Biomarker Activity (AID 2284245). The following applies: primary human B cells with PBMC. An outline of the steps: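 Human B cells co-cultured with PBMC, exposed to test chemical for 24 h. Secreted IL-2 quantified by Luminex xMAP bead immunoassay; activity fitted in the positive direction relative to DMSO vehicle baseline.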

Read-out in test [4]: Basic fibroblast growth factor (bFGF), FGF2 (gene 2247)
In words: BSK_MyoF_bFGF: BioMAP Diversity Plus: MyoF Assay for Basic fibroblast growth factor (bFGF) Biomarker Activity (AID 2284246). As to conditions: primary human lung fibroblasts. An outline of the steps:
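Human lung fibroblasts were dosed with chemicals and bFGF was quantified by ELISA 24 h later. Activity was fitted in the gain-of-signal direction relative to DMSO as negative control and baseline. Parallel SRB total-protein staining tracked overt cytotoxicity.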

Read-out in test [5]: Collagen IV, COL4A1 (gene 1282)
In words: BSK_MyoF_CollagenIV: BioMAP Diversity Plus: MyoF Assay for Collagen IV Biomarker Activity (AID 2284247). The following applies: primary human lung fibroblasts. An outline of the steps:
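Primary human lung fibroblasts were exposed to test chemicals and sampled 24 h after dosing. Collagen IV levels were measured by ELISA and fitted in the positive direction against DMSO as negative control and baseline.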

Read-out in test [6]: Plasminogen activator inhibitor-1 (PAI1), SERPINE1 (gene 5054)
In words: BSK_MyoF_PAI1: BioMAP Diversity Plus: MyoF Assay for Plasminogen activator inhibitor-1 (PAI1) Biomarker Activity (AID 2284256).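 On outcome: PAI-1 protein level measured by ELISA in fibroblast cultures; PAI-1 read 24 h after compound addition.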 As to conditions: primary human lung fibroblasts. An outline of the steps:
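Human lung fibroblasts (MyoF system) were exposed to test chemicals for 24 h, then PAI-1 was quantified by ELISA. Activity was fitted in the positive (signal-gain) direction relative to DMSO vehicle as baseline.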

Read-out in test [7]: Interleukin-8 (IL8), CXCL8 (gene 3576)
In words: BSK_MyoF_IL8: BioMAP Diversity Plus: MyoF Assay for Interleukin-8 (IL8) Biomarker Activity (AID 2284261). The following applies: primary human lung fibroblasts. The method, boiled down: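 IL-8 quantified by ELISA after 24 h compound exposure of primary human lung fibroblasts. SRB staining of parallel cultures flagged cytotoxicity; DMSO served as baseline.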

Read-out in a further test: Decorin, DCN (gene 1634)
In words: BSK_MyoF_Decorin: BioMAP Diversity Plus: MyoF Assay for Decorin Biomarker Activity (AID 2284265). The following applies: primary human lung fibroblasts. An outline of the steps:
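Decorin protein was quantified by ELISA 24 h after chemical addition to primary human lung fibroblasts and analysed as increase over DMSO. Cytotoxicity was tracked in parallel cultures by SRB total-protein staining read at 560 nm.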

Test [8] in a line: CCTE_Mundy_HCI_Cortical_Synap_Neur_Matur_NeuronCount: CCTE's Synaptogenesis and Neurite Maturation Assay in rat cortical cells for Neuron Count, Mundy Lab (AID 2284242; active means hit-call score of the fitted dose curve at least 0.9, where 1 is the maximum;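 on AC50: neuron number from Hoechst nuclei and MAP2 staining by high-content imaging; hits reduce neuron count versus DMSO baseline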). The method, boiled down:
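Rat primary cortical cells received AraC at DIV 5 to arrest glia, then were dosed with chemicals at DIV 7 through DIV 12. Fixed cells were stained for nuclei, MAP2 and synaptophysin, and neurons were counted by high-content imaging relative to DMSO.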

Read-out in test [9]: Collagen I, COL1A1 (gene 1277)
The experiment in a line: BSK_hDFCGF_CollagenI: BioMAP Diversity Plus: hDFCGF Assay for Collagen I Biomarker Activity (AID 2284250). The following applies: primary human foreskin fibroblasts. An outline of the steps: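 Primary human foreskin fibroblasts (hDFCGF system) exposed to chemical for 24 h; Collagen I measured by ELISA. Activity fitted in the positive direction relative to DMSO baseline, with SRB total-protein staining in parallel cultures for overt cytotoxicity.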

Read-out in test [10]: Vascular cell adhesion molecule 1 (VCAM1), VCAM1 (gene 7412)
The experiment in a line: BSK_BF4T_VCAM1: BioMAP Diversity Plus: BF4T Assay for Vascular cell adhesion molecule 1 (VCAM1) Biomarker Activity (AID 2284249). The following applies: primary human bronchial epithelial cells with fibroblasts. The method, boiled down: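 Human bronchial epithelial cell and dermal fibroblast co-culture exposed 24 h. VCAM-1 measured by ELISA; parallel SRB total-protein staining for cytotoxicity. Fitted in positive direction relative to DMSO.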

Read-out in test [11]: Monocyte Chemoattractant Protein-1 (MCP1), CCL2 (gene 6347)
The experiment in a line: BSK_IMphg_MCP1: BioMAP Diversity Plus: IMphg Assay for Monocyte Chemoattractant Protein-1 (MCP1) Biomarker Activity (AID 2284253). As to conditions: primary human endothelial cells with macrophages. The method, boiled down:
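Human venular endothelial cells co-cultured with macrophages; MCP-1 measured by ELISA 24 hours post-dose and fitted against DMSO. Cytotoxicity monitored by SRB total-protein staining in parallel cultures.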

Read-out in test [12]: Macrophage Inflammatory Protein-1 Alpha (MIP1a), CCL3 (gene 6348)
In words: BSK_IMphg_MIP1a: BioMAP Diversity Plus: IMphg Assay for Macrophage Inflammatory Protein-1 Alpha (MIP1a) Biomarker Activity (AID 2284255). The following applies: primary human endothelial cells with macrophages. The method, boiled down: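 Co-culture of human venular endothelial cells and macrophages exposed to compounds for 24 h; MIP-1a measured by ELISA relative to DMSO. Cytotoxicity assessed in parallel cultures by sulforhodamine B total-protein staining at 560 nm.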

Read-out in another test: CD69, CD69 (gene 969)
The experiment in a line: BSK_IMphg_CD69: BioMAP Diversity Plus: IMphg Assay for CD69 Biomarker Activity (AID 2284257). As to conditions: primary human endothelial cells with macrophages. An outline of the steps:
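Human venular endothelial cells co-cultured with macrophages; CD69 quantified by ELISA 24 h after compound addition. Activity fitted in the positive direction relative to DMSO baseline; cytotoxicity tracked in parallel cultures via SRB total-protein staining.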

Read-out in test [13]: Eotaxin 3, CCL26 (gene 10344)
In words: BSK_BF4T_Eotaxin3: BioMAP Diversity Plus: BF4T Assay for Eotaxin 3 Biomarker Activity (AID 2284258). As to conditions: primary human bronchial epithelial cells with fibroblasts. An outline of the steps: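 Co-culture of human bronchial epithelial cells and dermal fibroblasts, exposed to chemicals for 24 h versus DMSO. Eotaxin-3 quantified by ELISA; cytotoxicity checked in parallel cultures by sulforhodamine B total-protein staining.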

Read-out in test [14]: Monocyte Chemoattractant Protein-1 (MCP1), CCL2 (gene 6347)
In words: BSK_BF4T_MCP1: BioMAP Diversity Plus: BF4T Assay for Monocyte Chemoattractant Protein-1 (MCP1) Biomarker Activity (AID 2284259). As to conditions: primary human bronchial epithelial cells with fibroblasts. The method, boiled down: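 Co-culture of bronchial epithelial cells and dermal fibroblasts dosed with chemical; MCP-1 measured by ELISA 24 h later. Activity fitted in positive direction versus DMSO; cytotoxicity checked by SRB staining in parallel cultures.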

Read-out in test [15]: Intercellular Adhesion Molecule 1 (ICAM1), ICAM1 (gene 3383)
In words: BSK_BF4T_ICAM1: BioMAP Diversity Plus: BF4T Assay for Intercellular Adhesion Molecule 1 (ICAM1) Biomarker Activity (AID 2284260). The following applies: primary human bronchial epithelial cells with fibroblasts. The method, boiled down: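 Co-culture of human bronchial epithelial cells and dermal fibroblasts exposed 24 h to chemical; cell-surface ICAM-1 quantified by ELISA. Parallel SRB total-protein staining assessed cytotoxicity; activity fitted relative to DMSO.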

Read-out in a further test: CD90, THY1 (gene 7070)
The experiment in a line: BSK_BF4T_CD90: BioMAP Diversity Plus: BF4T Assay for CD90 Biomarker Activity (AID 2284262). The following applies: primary human bronchial epithelial cells with fibroblasts. The method, boiled down: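 Co-culture of human bronchial epithelial cells and dermal fibroblasts, 24 h compound exposure. Cell-surface CD90 measured by ELISA relative to DMSO; parallel SRB total-protein staining for cytotoxicity.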

Read-out in test [16]: Interleukin-8 (IL8), CXCL8 (gene 3576)
In words: BSK_BF4T_IL8: BioMAP Diversity Plus: BF4T Assay for Interleukin-8 (IL8) Biomarker Activity (AID 2284263). The following applies: primary human bronchial epithelial cells with fibroblasts. An outline of the steps: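 Human bronchial epithelial cells with dermal fibroblasts co-culture; IL-8 measured by ELISA 24 hours after dosing, fitted vs DMSO. Cytotoxicity tracked in parallel cultures by SRB total-protein staining.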

Read-out in test [17]: Interleukin-1 alpha (IL1a), IL1A (gene 3552)
In words: BSK_BF4T_IL1a: BioMAP Diversity Plus: BF4T Assay for Interleukin-1 alpha (IL1a) Biomarker Activity (AID 2284264). The following applies: primary human bronchial epithelial cells with fibroblasts. The method, boiled down:
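Human bronchial epithelial cells co-cultured with dermal fibroblasts, dosed and read at 24 h. Secreted/surface IL-1α quantified by ELISA; gain-of-signal fitted relative to DMSO baseline. Parallel SRB total-protein staining tracked cytotoxicity.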

“And” between values parts separate entries of the source, which are not always exact repeats. Identical values can stand only once. Records with an inconclusive call do not appear. Where a structure was tested more than once in an assay, its records may differ in their call. The source made the active and inactive calls. How the source made its calls, unless noted: active means hit-call score of the fitted dose curve at least 0.9, where 1 is the maximum; inactive means score below 0.9.

Regarding `CCOC(=O)CCCCCCCCC(=O)OCC`, the result in [1], in test [2], in [3], in test [4], in [5] and in test [6] was inactive. For the same compound, the outcome in test [7] is “inactive”; in the test with Decorin, DCN (gene 1634) it was “inactive”.
For the compound `CCCCCCCC1CCCC1=O` (configuration not stated), the result in test [1], in [2], in test [3], in test [4], in [5] and in test [6] was inactive. Also, the outcome is “inactive” in [7] and “inactive” with Decorin, DCN (gene 1634).
In the case of `O=C1OC2(c3ccc(O)cc3Oc3cc(O)ccc32)c2ccccc21`, the outcome in test [1], in [2], in test [3], in test [4], in test [5] and in test [6] was inactive. The outcome is “inactive” in test [7] and “inactive” in the test with Decorin, DCN (gene 1634).
As a reminder, the AC50 is the concentration at which the activity in the assay is half-maximal. Consider `c1ccc(Sc2ccccc2)cc1`, for which the result in test [1], in test [3] and in test [6] was inactive. Moreover, the half-maximal activity concentration (AC50) in test [2] was 30.8 µM (active); in test [4], 31.9 µM (active); in test [5], 32.6 µM (active); in test [7] it was 30.6 µM (active); with Decorin, DCN (gene 1634) it was 36.5 µM (active).
As for `CC(C)Cc1ccc(C(C)C(=O)O)cc1` (configuration not stated), the result in test [8], in test [1], in test [2], in test [3], in [4] and in test [5] was inactive. Besides, the outcome in [6] is “inactive”; in [7], “inactive”; in the test with Decorin, DCN (gene 1634) it was “inactive”.
As for `CC(=O)c1ccc(C)cc1`, the result in test [9] was inactive.
Take `OCC(F)(OC(F)(F)C(F)(OC(F)(F)C(F)(F)C(F)(F)F)C(F)(F)F)C(F)(F)F` (configuration not stated): the AC50 in [1] is 5.47 µM (active) and 5.77 µM (active); in [2], 3.43 µM (active) and 4.31 µM (active); in test [3] it was 4.97 µM (active); in test [5], 3.9 µM (active); in test [11], 4.65 µM (active); in [14], 4.19 µM (active). For the same compound, the result in test [3], in test [4], in test [5], in test [10], in [9] and in test [11] was inactive. Further, the outcome was “inactive” in test [12]; “inactive” in [6]; “inactive” with CD69, CD69 (gene 969); “inactive” in [13]; “inactive” in test [14]; “inactive” in test [15]. Moreover, the outcome is “inactive” in [7]; “inactive” with CD90, THY1 (gene 7070); “inactive” in test [16]; “inactive” in [17]; “inactive” in the test with Decorin, DCN (gene 1634).
In the case of `CCCCC(CC)COC(=O)COc1ccc(Cl)cc1C` (configuration not stated), in test [8], the AC50 is 11.9 µM (active).
For the compound `CCC(=O)OCC=Cc1ccccc1`, the result in test [1], in test [2], in test [3], in test [4], in test [5] and in test [6] was inactive. In addition, the outcome in test [7] was “inactive”; with Decorin, DCN (gene 1634) it was “inactive”.
`CCCCCCCCCCCCS`: the outcome in test [1], in test [3], in test [5] and in test [7] was inactive. Further, the half-maximal activity concentration (AC50) in test [2] was 18.6 µM (active); in test [4], 29 µM (active); in test [6], 20 µM (active); in the test with Decorin, DCN (gene 1634), 3.97 µM (active).

These data come from PubChem BioAssay (EPA / NIEHS).
